From PubChem BioAssay AID1779 (Sanford-Burnham Center for Chemical Genomics, 2009)
The campaign covered roughly 290,000 compounds. About 160 (0.055%) were called active. Rule as the data show it: active = inhibition above about 50%; inactive = the rest. For the sample, actives were picked, then their nearest neighbours and some compounds at random.

biological target: Tyrosine-protein phosphatase non-receptor type 22 (Homo sapiens) (UniProt Q9Y2R2); assay: PTPN22 lymphoid phosphatase activity blockers – biochemical, fluorescence intensity, uHTS (AID 1779); conditions: recombinant LYP phosphatase, at 11.5 µM, hits give high values;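 also: plate controls were vehicle with enzyme for no effect and no enzyme for full effect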
Sequence (Q9Y2R2 whole entry, looked up): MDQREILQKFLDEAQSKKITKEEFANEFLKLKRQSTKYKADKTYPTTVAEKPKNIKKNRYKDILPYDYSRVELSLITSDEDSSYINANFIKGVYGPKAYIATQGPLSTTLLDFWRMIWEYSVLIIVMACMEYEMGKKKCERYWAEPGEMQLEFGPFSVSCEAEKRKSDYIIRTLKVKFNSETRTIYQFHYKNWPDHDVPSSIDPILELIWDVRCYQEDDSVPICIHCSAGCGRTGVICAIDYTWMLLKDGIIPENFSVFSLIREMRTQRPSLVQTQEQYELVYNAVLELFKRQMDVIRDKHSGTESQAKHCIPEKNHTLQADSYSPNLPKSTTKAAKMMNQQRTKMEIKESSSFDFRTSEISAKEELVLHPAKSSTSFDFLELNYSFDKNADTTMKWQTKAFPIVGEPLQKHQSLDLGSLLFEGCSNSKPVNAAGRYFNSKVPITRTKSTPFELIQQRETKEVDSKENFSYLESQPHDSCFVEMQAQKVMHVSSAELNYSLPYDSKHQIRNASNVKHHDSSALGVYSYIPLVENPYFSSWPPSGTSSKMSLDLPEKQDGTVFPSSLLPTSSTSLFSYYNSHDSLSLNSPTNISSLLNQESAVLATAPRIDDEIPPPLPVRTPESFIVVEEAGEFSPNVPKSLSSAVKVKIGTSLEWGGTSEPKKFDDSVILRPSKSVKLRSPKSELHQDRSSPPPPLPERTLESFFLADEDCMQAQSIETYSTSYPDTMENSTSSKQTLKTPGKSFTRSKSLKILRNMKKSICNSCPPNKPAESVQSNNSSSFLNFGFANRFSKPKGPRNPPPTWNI

Structure (SMILES) | inhibition
N#CC(C(=O)NC1CCCCC1)=C1CCCCC1 | 62.7% (active)
O=C1CC(N2CCN(c3cccc(C(F)(F)F)c3)CC2)C(=O)N1c1ccc(F)cc1 (stereo not given) | 4.8% (inactive)
CC1CCCCN1Cc1ccc(-c2nnn(CC(=O)NC3CCCCC3)n2)cc1 (stereo not given) | -2.1% (inactive)
Cc1c(C(=O)O)sc2nc(/C=C/c3cccc(O)c3)[nH]c(=O)c12 | -5.3% (inactive)
COc1cc(/C=N/NC(=O)c2cc(-c3ccccc3)nc3ccccc23)ccc1O | -1.5% (inactive)
Cc1ccc(NC(=O)C2CCCN2C(=O)NC2CCCCC2)cc1C (stereo not given) | -7% (inactive)
O=c1c(-c2ccccc2)c(O)c2c(n1-c1ccccc1)CCCC2 | 66.2% (active)
CCOC(=O)NC(=O)C(=CNc1ccc(C)cc1)C(=O)NC(=O)OCC | 57.4% (active)
CCn1cc(CNC(=O)c2cccc([N+](=O)[O-])c2)cn1 | -11.2% (inactive)
OCC1(CCc2ccccc2)CCN(Cc2cc(Cl)ccc2O)CC1 | -10.5% (inactive)
Cc1ccc(NC(=O)c2cccc3ccccc23)cc1 | -8.7% (inactive)
O=C(NCc1ccccc1)c1ccc2ccccc2n1 | -6.3% (inactive)
COc1ccc(CNC(=O)c2cc(-c3cc(C)cc(C)c3O)n[nH]2)cc1 | 4% (inactive)
CCc1ccc(OCc2nnc(SCC(=O)NC3CCCCC3)o2)cc1 | -6.8% (inactive)
CC1(C)Nc2ccccc2C(=O)N1c1ccccc1 | -11.8% (inactive)
Cn1c(SCC(=O)N2CCN(c3ccccc3)CC2)nnc1-c1ccco1 | -8.2% (inactive)
N#C/C(=C\c1ccc(OCc2ccc(F)cc2)cc1)C(=O)Nc1cccc(C(=O)O)c1 | 5.5% (inactive)
CCOC(=O)C1=C(CP(=O)(c2ccccc2)c2ccccc2)NC(=O)NC1c1ccc(OC)cc1 (stereo not given) | 4% (inactive)
CSC1=NCCN1CCOc1ccccc1 | -8.5% (inactive)
CC1CCN(C(=O)Cn2c(SCC(=O)Nc3nccs3)nc3ccccc32)CC1 | -1% (inactive)

Structure (SMILES) | inhibition
CCOC(=O)C1=C(C)NC(=S)NC1c1ccc(-c2cccc(Cl)c2C)o1 (stereo not given) | 8.2% (inactive)
CC(=O)Nn1c(COc2ccccc2C)nc2ccccc2c1=O | -4.5% (inactive)
COc1cc(/C=C2/SC(=S)N(CCC(=O)Nc3ccc(C(=O)O)cc3)C2=O)cc(OC)c1OC | -0.9% (inactive)
COc1ccc(NC(=O)CS(=O)CC(=O)NCC2OCCc3ccccc32)cc1 (stereo not given) | -5.2% (inactive)
Cc1ccc(S(=O)(=O)c2nc(-c3ccccc3)oc2NCCN2CCOCC2)cc1 | 67.9% (active)
Cc1ccc2sc(NNC(=O)c3cc(=O)c4ccccc4o3)nc2c1C | 1.8% (inactive)
CC(=O)NNc1ncnc2c1cnn2-c1ccccc1 | 1.3% (inactive)
CCCN1C(=O)COc2ccc(C(=O)c3ccccc3C(=O)O)cc21 | -4.6% (inactive)
O=C(CS(=O)CC(=O)Nc1ccc(Cl)cc1)NCC1OCCc2ccccc21 (stereo not given) | 52.3% (active)
COCCNC(=O)C(c1ccco1)N(Cc1ccc(OC)cc1)C(=O)Cn1nnc2ccccc21 (stereo not given) | 10.9% (inactive)
CC(=O)c1sc(NC(=O)C(C)Oc2ccc3c(C)cc(=O)oc3c2)nc1C (stereo not given) | -5.1% (inactive)
Cc1cc(=O)n2c(n1)NC(Nc1cccc(C)c1C)=NC2c1ccc(F)cc1 (stereo not given) | -3.8% (inactive)
COc1cc(SC#N)ccc1N=Cc1c(C)[nH]n(-c2ccc(C)cc2C)c1=O | -3.1% (inactive)
CC[C@H](C)[C@H](NC(N)=O)C(=O)OCC(=O)NCc1ccc(Cl)cc1 | -4.9% (inactive)
COc1cc(/C=C2\SC(=O)N(c3cccc(Cl)c3)C2=O)cc([N+](=O)[O-])c1O | 92.2% (active)
c1ccc(-c2cc(N3CCOCC3)nc3ccccc23)cc1 | 2.6% (inactive)
CC(C)CCNC(=O)c1ccc2c(Cl)c3c(nc2c1)CCC3 | 85.9% (active)
COc1ccc(Cl)cc1NC(=S)N1CCCC1 | -2% (inactive)
CCc1nc2cc(Cl)c(Cl)cc2[nH]1 | -3% (inactive)
COc1ccc(C2CC(c3ccc(Br)cc3)=NN2C(=O)CCC(=O)O)cc1OC (stereo not given) | -7.6% (inactive)

Structure (SMILES) | inhibition
CCOc1cc(N2CCOCC2)c(OCC)cc1NC(=O)c1c(-c2ccccc2Cl)noc1C | 2.6% (inactive)
CN(C)CCCN1C(=O)CSC1c1ccccc1 (stereo not given) | -5.4% (inactive)
Cc1ccccc1NS(=O)(=O)c1cc(S(C)(=O)=O)ccc1Cl | -0.4% (inactive)
COc1cccc(-n2c(=O)c3sccc3n(CC(=O)NCC3CCCO3)c2=O)c1 (stereo not given) | -10.8% (inactive)
O=C(O)C1Nc2c(cccc2C(F)(F)F)C2C=CCC12 (stereo not given) | -2.1% (inactive)
CCOC(=O)N1CCN(c2cc(NCCC(=O)O)c3c4c(onc24)-c2ccccc2C3=O)CC1 | 3.3% (inactive)
Cc1ccc(-n2c(=O)c3sccc3n(CC(=O)NCC3CCCO3)c2=O)cc1F (stereo not given) | 68.5% (active)
COc1ccc(C2CC23N=C(c2ccccc2)OC3=O)cc1 (stereo not given) | -2.9% (inactive)
Cc1cc2c(c(SCC(=O)NCc3ccc(Cl)cc3)n1)C(=O)OC2 | -1.3% (inactive)
Cc1nn(Cc2cccc(C(=O)NCC(C)C)c2)c(C)c1Br | -3.3% (inactive)
O=C1CCC(c2ccccc2)N1C(=O)c1cccnc1 (stereo not given) | 87.4% (active)
O=C(O)C1CCC(N2C(=O)C3CCCCC3C2=O)CC1 (stereo not given) | -12.2% (inactive)
CCOC(=O)C(C(=O)NCC1CCCO1)C1CCCCC1 (stereo not given) | -4.2% (inactive)
Brc1cc2c(cc1CN1CCc3ccccc3C1)OCO2 | -4.6% (inactive)
Cn1c(SCC(=O)N2CCN(c3ccccc3)CC2)nnc1-c1ccccc1 | -8.4% (inactive)
COc1ccc(N(CC(=O)NCCSC(C)(C)C)S(C)(=O)=O)c(OC)c1 | -6.6% (inactive)
Cc1[nH]c2ccccc2c1N=Nc1c(C)n(C)n(-c2ccccc2)c1=O | 94.5% (active)
COc1ccc2c(C)cc(N3CCOCC3)nc2c1 | -0.1% (inactive)
CCn1c(N)nc2c1c(=O)n(C)c(=O)n2C | 0.4% (inactive)
COc1ccc(N2CCN(CCOc3ccc4c(C)cc(=O)oc4c3)CC2)cc1 | 67.7% (active)
